# Test results taken from PubChem BioAssay AID1645875 (National Center for Advancing Translational Sciences (NCATS), 2021).
# Records with an inconclusive call do not appear. The source made the active and inactive calls. Calls follow the shape of the dose curve; as a rule, active = well fitted inhibition curve with a large enough effect; inconclusive = small, poorly fitted or top-dose-only effect; inactive = no such curve, though single readings can be large or run the other way. Where a SMILES comes first, the peptide text is derived from it. The star is where a group is joined. AFC = O=c1cc(C(F)(F)F)c2ccc(N*)cc2o1
# Target: N-terminal Xaa-Pro-Lys N-methyltransferase 1 (Homo sapiens) (UniProt Q9BV86)
# Experiment: Orthogonal qHTS for Inhibitors of N-terminal methyltransferase 1 (NTMT1): ThioGlo Assay
# Settings: NTMT1 SAHH-coupled ThioGlo fluorescence, 30 min; series mostly up to 84.5 µM; activity, negative = inhibition: at the top concentration
# How it was run: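 125 nM NTMT1 pre-incubated 1 min at room temperature with titrated compounds, then 100 uM SAM, 10 uM SAHH and 15 uM ThioGlo3 (final) added. Fluorescence (ex 340/em 450 nm) read before and after 30 min in the dark, normalized to the initial background.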
# Chain of N-terminal Xaa-Pro-Lys N-methyltransferase 1 (Homo sapiens) (Q9BV86 whole entry, looked up): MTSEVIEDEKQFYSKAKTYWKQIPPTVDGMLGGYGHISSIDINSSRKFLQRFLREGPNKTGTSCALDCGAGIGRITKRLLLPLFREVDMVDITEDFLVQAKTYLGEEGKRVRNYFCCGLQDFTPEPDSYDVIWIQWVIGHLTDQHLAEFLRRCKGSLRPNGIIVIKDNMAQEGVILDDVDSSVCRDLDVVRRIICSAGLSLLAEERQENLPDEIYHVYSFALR
Compound,Potency,"activity, negative = inhibition"
CCN1CCCN(c2nc(NC3CCN(C(C)C)CC3)c3cc(OC)c(OCCCN4CCCCC4)cc3n2)CC1,38.8 µM (active),
COc1cc2c(NC3CCN(C)CC3)nc(N3CCCN(C)CC3)nc2cc1OCCCN1CCCCC1,43.5 µM (active),
COc1ccc(C2CC(=O)N3CN(C4CCCCC4)CSC3=C2C#N)cc1 (stereo not drawn),6.89 µM (active),
COc1cc2c(NC3CCN(C(C)C)CC3)nc(N3CCCCC3)nc2cc1OCCOCCN(C)C,34.5 µM (active),
CC(C)c1cc2c(c(O)c1O)[C@@]13CCCC(C)(C)[C@@H]1[C@H](OC3=O)C2=O,9.67 µM (active),
OCCn1cc(-c2cnc3nnn(Cc4ccc5ncccc5c4)c3n2)cn1,17.5 µM (active),
COc1ccnc(NC(=S)N2CCN(c3cccc(Cl)c3Cl)CC2)c1,3.88 µM (active),
NCCOc1cc(C(=O)Nc2cc(OCCN)c3ccccc3n2)nc(C(=O)Nc2cc(OCCN)c3ccccc3n2)c1,19.4 µM (active),
Cc1cc(C)c2c(N)c(C(=O)NCc3ccc(Cl)cc3)sc2n1,,137% [at 114 µM] (inactive)
NCC(O)C1CCCCCCC1 (stereo not drawn),,4.12% (inactive)
CNCCCOc1cc2nc(N3CCCN(C)CC3)nc(NC3CCN(C)CC3)c2cc1OC,43.5 µM (active),
NC(=O)c1cccc(-c2cc(OC(=O)NC3CCCCC3)ccc2O)c1,,-7.27% [at 114 µM] (inactive)
CC(=O)N[C@@H](CC(C)C)C(=O)N[C@@H](CCC(=O)O)C(=O)N[C@@H](CCC(=O)O)C(=O)N[C@@H](CC(=O)O)C(=O)Nc1ccc2c(C(F)(F)F)cc(=O)oc2c1 (Ac-LEED-{AFC}),44.1 µM (active),
